Pf Dd2 inh – inhibitors of Plasmodium falciparum Dd2 growth; P. falciparum Dd2 growth, SYBR Green, 72 h; Potency, µM (series often up to 28.9 µM), for the others: top-dose activity, negative = inhibition, actives largely listed as inhibitors; actives 4.3% (n = 120,000); AID 1347417; active = well fitted inhibition curve with a large enough effect;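 also: plate controls were DMSO vehicle for no effect and reference drug for full effect; nearly all actives have a fitted effect of over 65% in size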
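Infected erythrocytes (Dd2, 0.3% parasitemia, 2.5% hematocrit final) are added to compound in RPMI-1640/Albumax II medium, grown 72 h at 37C in low oxygen, then lysed with saponin/Triton-X containing SYBR Green and read by fluorescence.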
* hit, by the source's call; i = inactive; [ ] = another dose, or the depositor's remark. Many of the other results were omitted from the sample, so hits are more common in it than they were. Potency is read from the fitted curve at half-maximal effect.

SMILES | Pf Dd2 inh
O=C(O)CCC(=O)N1Cc2ccccc2CC2(CCCN(Cc3cccnc3)C2)C1 (configuration not stated) | 8%
COc1ccc(C(=O)N2CCC3(CC2)C(=O)Nc2ccccc23)cc1 | 52%
O=C(C1CC(=O)N(c2n[nH]c3cc(Br)ccc23)C1)N1CCSCC1 (configuration not stated) | -12%
Cc1cc(C)cc(N2CCC(NC(=O)c3cc(F)cc(F)c3)C2=O)c1 (configuration not stated) | i
O=C1CC2(CCN(Cc3cccc4ccccc34)CC2)Oc2ccccc2N1 | -12%
Cc1ccc(CNC(=O)c2ccc(Cn3c(SCc4ccc(F)cc4)nc4cccnc43)cc2)o1 | 11µM*
O=C(O)[C@@H]1CN(S(=O)(=O)C2CC2)C[C@H]1c1ccccn1 | 7%
COc1ccc(-c2noc(-c3cccn3CC(=O)Nc3ccc(F)cc3)n2)cc1F | 3.2µM*
O=C(NCc1cccnc1)c1nc(-c2ccccc2)cc2[nH]ccc12 | i
COc1ccc(OC)c(NC(=O)Cn2cc(C(=O)c3ccccc3)c3ccccc32)c1 | i
CCCNC(=O)C1COC2(CCN(C(=O)Cc3ccccc3)CC2)N1C(=O)c1cccc(C)c1 (configuration not stated) | i
Cc1ccc(NC(=O)N2C[C@@H](F)C[C@H]2C(=O)N2CCc3ccccc3C2)c(C)c1 | -22%
CCn1cnnc1CC1CCN(C(=O)NC)C1 (configuration not stated) | 22%
O=C(CN1C(=O)C2(SCC(=O)N2c2cccc(Cl)c2)c2ccccc21)NC1CCCCC1 (configuration not stated) | 13µM*
COc1ccc(CN2C[C@H]3CN(Cc4ncc[nH]4)CCN3C2=O)cc1 | -15%[44.1 µM]
CCN(CC)CCNC(=O)C1CCCN(c2ncnc3onc(C)c23)C1 (configuration not stated) | -9%
CCCn1cc(NC(=O)CC[C@H]2NC(=O)c3ccccc3NC2=O)c(C)n1 | -3%
CCn1cc(C(=O)NCc2ccccc2Cl)c(=O)c2cc(S(=O)(=O)N3CCCCCC3)ccc21 | -17%
CC(C)Oc1ccc(CNC(=O)C2Cn3cccc3C(=O)N2)cc1 (configuration not stated) | i
CCOC(=O)C1CCCN(C(=O)C2CCN(c3nnc(C)c4c(C)n(-c5ccccc5)nc34)CC2)C1 (configuration not stated) | 10µM*
CN1C(=O)CCC2(CNC(=O)c3cccn3C)CCC=C12 (configuration not stated) | i
CN1CCCN(C(=O)COc2ccc(Cl)cc2)c2ccccc21 | -24%
CCC(=O)N1CCc2c(C(=O)Nc3ccc(OC)cc3OC)cccc21 | -21%
FC(F)(F)c1ccc(CN2CC[C@H](c3nc4ccccc4[nH]3)C2)cc1 | i
CN(C)c1ccc(CN2CCC3(C2)C(=NC2CCCCC2)NC(=O)N3c2cc(F)cc(F)c2)cc1 (configuration not stated) | 10µM*
SMILES | Pf Dd2 inh
CC(=O)N1CCC(N(Cc2ccco2)C(=O)Nc2ccc(C)c(Cl)c2)CC1 | 1%
O=C(Nc1ccc(Cl)c(C(F)(F)F)c1)c1ccc2c(c1)CCN2S(=O)(=O)c1ccccc1 | 8.9µM*
COc1ccc(C(=O)c2cn(CC(=O)Nc3cc(OC)cc(OC)c3)c3ccc(OC)cc3c2=O)cc1 | -2%
CN1C[C@H](NCc2ccc(C(F)(F)F)cc2)CCC[C@@H](C(=O)N(C)Cc2cccnc2)CC1=O | -7%
Cn1ccnc1C(=O)N1CCC(N2C(=O)C(OCC3CC3)C23CCOCC3)CC1 (configuration not stated) | -4%
COc1ccc(C2(C(=O)N3CCC(Oc4ccc(-c5noc(C)n5)cc4)C3)CC2)cc1 (configuration not stated) | i[5.79 µM]
Cc1ccsc1C(=O)Nc1ccc2c(N3CCCCC3)ncnc2c1 | 11µM*
O=[N+]([O-])c1ccc(O)c(-c2ccnc3cc(-c4ccccc4)nn23)c1 | 10µM*
CCn1cc(CN2CCC(N3C(=O)C4(CCCCC4)C3c3ccncc3)CC2)cn1 (configuration not stated) | -4%
Cc1noc(C)c1-c1cccc(CCOc2cnc3c(ccn3CC(=O)O)c2)c1 | i
CCCNC(=O)N1CCC(O)(c2csc(CN3CCc4ccccc4C3)n2)CC1 | i
CNC(=O)c1cc(-c2ccc(CO)cc2)cc2c1OCCN2Cc1cccnc1 | -1%[44.1 µM]
O=c1n(-c2ccc(F)cc2F)nc2n1CCN(Cc1ccc(F)cc1)C2 | i
CCn1ncc(CN2CCCC23CCN(c2cc(C)nc4ccccc24)CC3)c1C | 2µM*
c1ccc(CNC[C@H]2Cn3c(-c4ccc5c(c4)OCCO5)cnc3CO2)cc1 | 11µM*
CC(=O)N1CCN(c2cncc(C(=O)N3CCOCC3)n2)CC(O)C1 (configuration not stated) | -4%
